A short description of assay [1]: compounds binding Alexa647 anti-His antibody – biochemical, small-molecule microarray, 635 nm fluorescence, artefact control for SMM control protein annotation, primary screen (AID 1128).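 Further: score merges feature fluorescence with signal-to-noise for each printed compound spot.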 Particulars: higher = more signal.
Assay [2] concerns Human papillomavirus type 1a E7 protein (residues 1-88). In words: HPV1a E7 small-molecule binders, primary screen, biochemical, small-molecule microarray, residues 1-88, 635 nm (AID 1129). Particulars: small-molecule microarray binding, fluorescence 635 nm; higher = more signal.
Assay [3] deals with Focal adhesion kinase 1 (Homo sapiens) (UniProt Q05397). Description: PTK2 protein binding on printed compound slides – biochemical, small-molecule microarray, 635/667 nm fluorescence, BSA, DTT, primary screen (AID 1130).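 Further: composite of spot emission at 667 nm and signal to noise over triplicate slides.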 Particulars: 635 nm fluorescence, higher = more signal.
Chain of Focal adhesion kinase 1 (Homo sapiens) (Q05397 whole entry, looked up): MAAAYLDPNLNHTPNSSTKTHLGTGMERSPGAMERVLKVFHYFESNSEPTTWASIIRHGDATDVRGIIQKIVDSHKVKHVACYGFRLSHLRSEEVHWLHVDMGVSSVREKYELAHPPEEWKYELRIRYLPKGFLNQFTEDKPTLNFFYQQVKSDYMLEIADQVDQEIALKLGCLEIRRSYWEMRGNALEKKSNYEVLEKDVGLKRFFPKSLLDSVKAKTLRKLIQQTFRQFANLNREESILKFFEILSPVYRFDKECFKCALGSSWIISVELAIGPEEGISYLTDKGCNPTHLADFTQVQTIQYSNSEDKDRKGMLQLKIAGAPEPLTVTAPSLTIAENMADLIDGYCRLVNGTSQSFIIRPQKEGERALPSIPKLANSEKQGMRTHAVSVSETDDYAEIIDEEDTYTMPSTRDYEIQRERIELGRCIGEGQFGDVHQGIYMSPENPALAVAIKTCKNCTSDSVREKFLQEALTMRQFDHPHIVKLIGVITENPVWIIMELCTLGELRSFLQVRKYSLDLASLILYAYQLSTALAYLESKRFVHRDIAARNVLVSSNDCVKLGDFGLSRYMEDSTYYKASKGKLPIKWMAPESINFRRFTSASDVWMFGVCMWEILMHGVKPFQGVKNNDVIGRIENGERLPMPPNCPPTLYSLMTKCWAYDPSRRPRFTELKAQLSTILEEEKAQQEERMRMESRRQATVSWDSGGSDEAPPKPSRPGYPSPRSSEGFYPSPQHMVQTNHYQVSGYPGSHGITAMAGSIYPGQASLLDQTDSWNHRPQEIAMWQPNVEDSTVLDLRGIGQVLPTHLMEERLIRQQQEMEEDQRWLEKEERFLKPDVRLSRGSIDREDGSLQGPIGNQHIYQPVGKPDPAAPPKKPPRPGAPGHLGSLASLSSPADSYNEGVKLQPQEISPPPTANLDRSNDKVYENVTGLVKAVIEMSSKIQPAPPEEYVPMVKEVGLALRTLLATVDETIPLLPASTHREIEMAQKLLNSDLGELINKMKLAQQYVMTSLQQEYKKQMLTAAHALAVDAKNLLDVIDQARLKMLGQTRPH
Assay [4] has as its system Fibrinogen (Alexa647-labelled). In words: Alexa647-fibrinogen binding to printed small molecules – biochemical, small-molecule microarray, 635/667 nm fluorescence, artefact control for SMM control-protein annotation, profiling panel (AID 1131).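 Further: z-score merges 667 nm fluorescence with per-spot signal-to-noise over triplicate slides.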 The conditions noted are these: fibrinogen-A647 binding fluorescence, higher = more signal.
The target of assay [5] is Follistatin (Homo sapiens) (UniProt P19883). Description: FST protein binding to printed compounds – biochemical, small-molecule microarray, 635/667 nm fluorescence, primary screen (AID 1132). Particulars: 635 nm fluorescence, higher = more signal.
Chain of Follistatin (Homo sapiens) (P19883 whole entry, looked up): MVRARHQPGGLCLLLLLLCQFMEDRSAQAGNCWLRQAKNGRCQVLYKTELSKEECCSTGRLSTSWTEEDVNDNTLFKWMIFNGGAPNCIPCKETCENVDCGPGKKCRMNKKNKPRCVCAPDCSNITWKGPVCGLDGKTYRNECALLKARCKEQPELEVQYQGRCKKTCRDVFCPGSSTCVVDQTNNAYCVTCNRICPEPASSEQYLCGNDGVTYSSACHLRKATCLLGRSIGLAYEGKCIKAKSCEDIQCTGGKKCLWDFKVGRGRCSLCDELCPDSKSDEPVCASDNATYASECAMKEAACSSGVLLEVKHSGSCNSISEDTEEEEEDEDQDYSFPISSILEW
Assay [6] deals with Fibroblast growth factor 2 (Homo sapiens) (UniProt P09038). Description: basic fibroblast growth factor binding to printed compounds – biochemical, small-molecule microarray, 635/667 nm fluorescence, primary screen (AID 1133). The conditions noted are these: FGF2, fluorescence 635/667, higher = more signal.
Chain of Fibroblast growth factor 2 (Homo sapiens) (P09038 whole entry, looked up): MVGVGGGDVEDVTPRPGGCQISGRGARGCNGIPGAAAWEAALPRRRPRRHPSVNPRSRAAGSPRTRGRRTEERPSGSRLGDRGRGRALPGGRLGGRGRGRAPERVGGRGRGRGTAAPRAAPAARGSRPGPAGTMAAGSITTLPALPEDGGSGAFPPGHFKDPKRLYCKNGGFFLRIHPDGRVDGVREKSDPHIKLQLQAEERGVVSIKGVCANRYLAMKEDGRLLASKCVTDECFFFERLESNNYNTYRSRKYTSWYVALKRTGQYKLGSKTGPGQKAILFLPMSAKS
Assay [7] in a line: JC-1 mitochondrial potential readout, lung cancer cells – cell-based, A549, JC-1 fluorescence, basal, 24 h, 100 nL, profiling panel (AID 1138).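 Further: A549 lung adenocarcinoma cells under basal conditions with no added stimulus; test concentration not given here.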 The conditions noted are these: higher = more signal.
The test system of a further assay is Lefty1. Description: Lefty1 protein binding to printed compounds – biochemical, small-molecule microarray, 635/667 nm fluorescence, primary screen (AID 1139). Particulars: fluorescence 635/667, higher = more signal.
Assay [8] deals with wheat germ agglutinin (Triticum aestivum), Alexa647-labelled. In words: Alexa647-WGA lectin binding to printed small molecules – biochemical, small-molecule microarray, 635/667 nm fluorescence, artefact control for SMM control-protein annotation, profiling panel (AID 1140).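 Further: score merges 667 nm feature emission with signal to noise over triplicate slides.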 Particulars: WGA-A647 binding, 635 nm fluorescence, higher = more signal.
The target of assay [9] is Luciferin 4-monooxygenase (Photinus pyralis) (UniProt P08659). Description: inhibition of purified Photinus pyralis luciferase – biochemical, luminescence, purified enzyme, 2006 set, primary screen (AID 1141).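 Further: cell-free assay with purified firefly luciferase at 100 ng per well in PBS; test concentration not given here.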 Particulars: purified firefly luciferase, SteadyGlo luminescence, 30 min; higher = more signal, called active from +8 up or from −8 down.
Chain of Luciferin 4-monooxygenase (Photinus pyralis) (P08659 whole entry, looked up): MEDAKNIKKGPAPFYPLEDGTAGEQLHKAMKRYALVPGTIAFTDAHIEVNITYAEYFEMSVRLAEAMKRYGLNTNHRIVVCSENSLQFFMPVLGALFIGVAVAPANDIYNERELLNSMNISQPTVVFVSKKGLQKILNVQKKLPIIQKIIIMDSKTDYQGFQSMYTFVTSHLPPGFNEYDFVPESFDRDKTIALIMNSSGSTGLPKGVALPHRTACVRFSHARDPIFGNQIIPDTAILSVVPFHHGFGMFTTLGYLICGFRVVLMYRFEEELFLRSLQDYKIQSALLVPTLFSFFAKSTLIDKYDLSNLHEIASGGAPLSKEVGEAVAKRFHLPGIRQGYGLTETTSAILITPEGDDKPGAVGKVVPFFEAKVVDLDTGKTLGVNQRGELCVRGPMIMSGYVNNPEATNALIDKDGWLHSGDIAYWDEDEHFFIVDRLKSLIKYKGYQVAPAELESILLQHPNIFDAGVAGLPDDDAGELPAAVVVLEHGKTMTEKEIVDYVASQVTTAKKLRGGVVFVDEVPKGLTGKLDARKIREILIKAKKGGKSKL

Active and inactive are the calls of the source.

As for `COC(=O)C(CC#Cc1ccc2c(c1)[C@]1(C(=O)N2)[C@H](c2ccc(O)cc2)N2[C@H](c3ccccc3)[C@H](c3ccccc3)OC(=O)[C@H]2[C@@H]1C(=O)NC[C@H](O)c1ccccc1)C(=O)OC`, the composite z-score was 0.509 in [1]; 0.779 in assay [2]; 0.408 in [3]; 0.733 in [4]; 1.21 in assay [5]; 0.551 in assay [6]. Also, the composite z-score in the assay on Lefty1 was determined as 0.685; in assay [8] it was 0.9. The z-score in assay [7] is -0.97; in [9] it was 0.314 (inactive).

Turning to `C=CC[C@]1(C(=O)N2CCCCC2)N=C(c2ccc(OCCCO)cc2)O[C@H]1c1ccccc1CN=[N+]=[N-]`, the composite z-score came to 1.33 in assay [1]; 1.24 in assay [2]; 0.293 in [3]; 1.01 in [4]; 1.29 in assay [5]; 0.524 in assay [6]. Besides, the figures for the composite z-score (in the assay with Lefty1; in assay [8]) were 0.228 and 0.657, respectively. Further, the z-score in assay [7] was 1.29; in [9] it was 0.498 (inactive).

Take `C=CC[C@H](OC(=O)Nc1ccc(SC)cc1)c1ccc(O)c2ccccc12`: the composite z-score in assay [1] is 0.942; in assay [2] it was 1.23; in [3] it was 0.492; in [4], 0.938; in assay [5], 1.36; in assay [6], 1.23. For the same compound, the composite z-score turned out to be 1.08 in the assay on Lefty1 and 0.937 in assay [8]. Also, the z-score in assay [7] was -1.72; in [9], -4.58 (inactive).

Consider `COCCOC(=O)N1C(=O)[C@@]2(c3cc(C#CC4(O)CCCCCC4)ccc31)[C@H](c1ccc(O)cc1)N1[C@H](c3ccccc3)[C@H](c3ccccc3)OC(=O)[C@H]1[C@@H]2C(=O)N1CCN(c2ncccn2)CC1`, for which the composite z-score in assay [1] turned out to be 0.388; in assay [2] it was 1.17; in [3], 0.839; in [4] it was 0.576; in assay [5], 1.06; in assay [6] it was 1.32. Further, the composite z-score in the assay with Lefty1 is 0.497; in assay [8], 0.417. In addition, the z-score is -0.976 in assay [7] and -0.47 (inactive) in assay [9].

With `CCCCC(CC)C(O)C1C=CC2C(=O)N(C)C(=O)C2N1Nc1ccccc1` (stereo not given), the composite z-score in assay [1] was 1.51; in assay [2], 1.21; in assay [3] it was 0.592; in [4] it was 0.852; in assay [5] it was 0.22; in assay [6], -0.364. Further, the composite z-score in the assay on Lefty1 was -0.118; in [8], 0.795. Also, the results for the z-score in [7] and in [9] were 0.665 and 0.546 (inactive), respectively.

With `CCCNC(=O)[C@@]1(Sc2ccc(C)cc2)CC(=O)N(C2Cc3ccccc3C2)[C@@H]1c1ccc(CO)cc1I`, the composite z-score in assay [1] was 1.59; in assay [2] it was 0.255; in assay [3], 0.371; in assay [4] it was 0.34; in assay [5] it was 1.01; in assay [6], -0.209. Further, the figures for the composite z-score (in the assay with Lefty1; in assay [8]) were 0.489 and 0.157, respectively. The values for the z-score in [7] and in [9] were 1.87 and -0.767 (inactive), respectively.

For `CC(C)=C1C(=O)C(c2ccccc2)=C2CN3C(=O)N(CCc4ccccc4)C(=O)[C@]3(Cc3ccc(C(F)(F)F)cc3)[C@H]21`, the composite z-score in [1] was -0.0822; in assay [2] it was 0.566; in assay [3], 1.01; in [4] it was -0.0056; in assay [5] it was 0.0359; in [6] it was -1.29. In addition, the composite z-score is -1.16 with Lefty1 and 0.8 in assay [8]. Moreover, the z-score was 1.57 in assay [7] and 0.359 (inactive) in [9].

On to `[N-]=[N+]=NCc1ccccc1[C@H]1OC(c2ccc(OCCCO)cc2)=N[C@@]1(Cc1ccccc1N=[N+]=[N-])C(=O)NCC(O)CO` (stereo not given in full), for which the composite z-score in assay [1] was 0.363; in assay [2], 1.22; in [3] it was 0.566; in [4], 0.711; in assay [5], 1.13; in [6] it was -0.401. For the same compound, the figures for the composite z-score (in the assay on Lefty1; in assay [8]) were 0.194 and 1.12, respectively. Besides, the z-score in assay [7] was 0.118; in assay [9], -2.09 (inactive).

`COCC(=C=CC[C@H](O)c1ccc(OCCO)cc1)CCO`: the composite z-score was 0.434 in [1]; 0.633 in assay [2]; -0.225 in assay [3]; -0.142 in assay [4]; 1.41 in [5]; 1.06 in [6]. Further, the composite z-score with Lefty1 was 1.56; in [8] it was -0.335. In addition, the z-score in [7] is 0.63; in [9] it was -1.36 (inactive).

`CS(=O)(=O)CCOC(=O)C1=CC(CCCO)=CC(c2ccc(CN3CCCC3)cc2)N(Cc2sc3ccccc3c2Cl)C=C1C(=O)OCCS(C)(=O)=O` (stereo not given): the composite z-score came to 2.17 in assay [1]; 1.18 in [2]; 0.45 in [3]; 1 in assay [4]; 0.526 in [5]; 1.21 in assay [6]. Moreover, the composite z-score with Lefty1 was found to be 0.722; in assay [8], 1.31. Also, the z-score in [7] is 2.31; in [9], -1.57 (inactive).

For `COCCOC(=O)N1C(=O)[C@@]2(c3cc(C#CCNC(N)=O)ccc31)[C@H](C(N)=O)[C@H]1C(=O)O[C@H](c3ccccc3)[C@H](c3ccccc3)N1[C@@H]2c1ccccc1OCCO`, the composite z-score in [1] was 0.193; in assay [2], 0.956; in assay [3], 0.538; in assay [4] it was 0.834; in assay [5], 1.38; in [6], 1.5. Also, the results for the composite z-score (with Lefty1; in [8]) were 0.684 and 0.403, respectively. In addition, the z-score in assay [7] is -1.17; in assay [9] it was -1.07 (inactive).

Take `COc1cc2c(cc1O)C=[N+](Cc1sc3ccccc3c1Cl)CC2`: the composite z-score in [1] is 0.505; in [2], 0.0341; in [3], -0.292; in assay [4], 0.257; in [5] it was 0.609; in assay [6], 0.182. The composite z-score with Lefty1 stood at 0.0893; in assay [8], 0.311. Also, the z-score in [7] is -0.571; in [9], 0.5 (inactive).

As to `CCCCC(CC)C(O)C1C=CC2C(=O)N(c3ccccc3)C(=O)C2N1Nc1ccc(C#N)cc1` (stereo not given), the composite z-score in [1] worked out at 1.34; in assay [2] it was 1.21; in assay [3], 0.702; in assay [4] it was 0.922; in assay [5], 1.07; in assay [6] it was 0.208. For the same compound, the values for the composite z-score (in the assay with Lefty1; in assay [8]) were 0.131 and 1.12, respectively. Further, the z-score in assay [7] was -0.213; in assay [9], -1.92 (inactive).

`CCCCCN1CC=CC23O[C@@H]4C=CCCOC(=O)C4[C@H]2C(=O)N(CCCCCCO)[C@@H]3C1=O` (stereo not given in full): the composite z-score in assay [1] is 2.82; in [2], -0.0566; in assay [3], -0.0757; in assay [4] it was -1.21; in assay [5] it was -0.444; in assay [6], -0.439. Also, the figures for the composite z-score (in the assay with Lefty1; in assay [8]) were -0.0715 and -0.411, respectively. Also, the figures for the z-score in assay [7] and in assay [9] were 0.608 and -0.086 (inactive), respectively.

For `COc1ccc(C#Cc2ccc3c(c2)[C@]2(C(=O)N3)[C@H](c3ccc(OCCO)cc3)N3[C@H](c4ccccc4)[C@H](c4ccccc4)OC(=O)[C@H]3[C@@H]2C(=O)NC[C@H](O)c2ccccc2)cc1`, the composite z-score amounted to 0.825 in assay [1]; 1.23 in assay [2]; 0.116 in assay [3]; 0.928 in [4]; 0.789 in assay [5]; 1.05 in [6]. Further, the results for the composite z-score (with Lefty1; in [8]) were 0.906 and 0.887, respectively. Further, the z-score is -1.54 in assay [7] and -0.0696 (inactive) in [9].

With `COc1ccc([Si](C)(C)[C@@H]2[C@@H](CC(=O)N3CCC[C@H]3CO)O[C@]3(C(=O)N(Cc4cccc(N5C(=O)COc6ccccc65)c4)c4ccccc43)[C@H]2C)cc1`, the composite z-score stood at 1.43 in [1]; 1.21 in assay [2]; 0.438 in assay [3]; 0.711 in assay [4]; 0.821 in assay [5]; 1.22 in assay [6]. The composite z-score with Lefty1 was 0.984; in assay [8] it was 1.15. In addition, the z-score in assay [7] was -0.522; in [9], -0.23 (inactive).

With `CCCC[C@@H](O)C1=C(COC)C[C@H]2C(=O)N(C)C(=O)[C@H]2[C@H]1CO`, the composite z-score in assay [1] was 0.217; in assay [2] it was -0.165; in assay [3] it was -0.185; in assay [4], 0.171; in assay [5], 0.504; in assay [6], 0.201. Also, the figures for the composite z-score (in the assay with Lefty1; in assay [8]) were 1.14 and -0.11, respectively. Besides, the z-score in assay [7] was -0.278; in assay [9] it was 0.0646 (inactive).

These data come from PubChem BioAssay.
